Data from PubChem BioAssay AID1159580 (chemical genetic matrix, 2015).
Hit rate of the full screen: of about 5,500 compounds, about 2,000 (36%) were called active. Inconclusive results (about 18%) are left out. Rule as the data show it: active = normalized growth mostly below about 0.91 (no sharp cut-off); inconclusive = no clear call, values can overlap the other calls; inactive = mostly above about 0.92. The list shows a part of the results.

Assay: chemical genetic growth profiling, strain panel (AID 1159580);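 also: tested at 20 µM; growth read once vehicle control cultures reached saturation at 30 °C; 1 = growth at the plate median or of vehicle wells; lower values mean less growth of the strain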
Details: growth OD

Measured: normalized growth

C[C@@H]1C(=O)OC2[C@H](O)C34[C@@H]5OC(=O)[C@@]3(O[C@@H]3OC(=O)[C@H](O)[C@@]34[C@H](C(C)(C)C)[C@H]5O)[C@]21O (some centres undefined)
inactive: S. cerevisiae deletion strains, locus YJR066W, strain TOR1, hits give low values 0.958 | S. cerevisiae deletion strains, locus YKL009W, strain mrt4, hits give low values 1.02 | S. cerevisiae deletion strains, locus YKL068W, hits give low values 1 | S. cerevisiae deletion strains, locus YKL085W, strain MDH1 (second series), hits give low values 1.01 | S. cerevisiae deletion strains, locus YKL085W, strain MDH1, hits give low values 1.01 | S. cerevisiae deletion strains, locus YKL160W, strain elf1, hits give low values 0.981 | S. cerevisiae deletion strains, locus YKL190W, strain CNB1, hits give low values 0.993 | S. cerevisiae deletion strains, locus YKR001C, strain vps1, hits give low values 1.02 | S. cerevisiae deletion strains, locus YKR026C, strain gcn3, hits give low values 0.977 | S. cerevisiae deletion strains, locus YKR091W, strain srl3, hits give low values 0.955 | S. cerevisiae deletion strains, locus YLL001W, strain dnm1, hits give low values 0.987 | S. cerevisiae deletion strains, locus YLL026W, hits give low values 0.984 | S. cerevisiae deletion strains, locus YLL041C, strain sdh2, hits give low values 0.971 | S. cerevisiae deletion strains, locus YLR027C, strain aat2, hits give low values 0.973 | S. cerevisiae deletion strains, locus YLR039C, strain RIC1, hits give low values 1 | S. cerevisiae deletion strains, locus YLR058C, strain SHM2, hits give low values 1 | S. cerevisiae deletion strains, locus YLR102C, strain apc9, hits give low values 1.01 | S. cerevisiae deletion strains, locus YLR113W, strain HOG1, hits give low values 0.997 | S. cerevisiae deletion strains, locus YLR221C, strain rsa3, hits give low values 0.978 | S. cerevisiae deletion strains, locus YLR258W, strain gsy2, hits give low values 0.978 | S. cerevisiae deletion strains, locus YLR262C, strain YPT6 (second series), hits give low values 0.964 | S. cerevisiae deletion strains, locus YLR262C, strain YPT6, hits give low values 1.01 | S. cerevisiae deletion strains, locus YLR268W, strain sec22, hits give low values 1.02 | S. cerevisiae deletion strains, locus YLR320W, strain mms22, hits give low values 0.98 | S. cerevisiae deletion strains, locus YLR330W, strain CHS5, hits give low values 1.01 | S. cerevisiae deletion strains, locus YLR342W, strain FKS1 (second series), hits give low values 1.01 | S. cerevisiae deletion strains, locus YLR342W, strain FKS1, hits give low values 0.982 | S. cerevisiae deletion strains, locus YLR357W, strain rsc2, hits give low values 0.932 | S. cerevisiae deletion strains, locus YLR370C, strain arc18, hits give low values 0.97 | S. cerevisiae deletion strains, locus YLR371W, strain rom2, hits give low values 1.02 | S. cerevisiae deletion strains, locus YLR384C, strain iki3, hits give low values 0.981 | S. cerevisiae deletion strains, locus YLR418C, strain cdc73, hits give low values 1.02 | S. cerevisiae deletion strains, locus YML016C, strain PPZ1, hits give low values 1.01 | S. cerevisiae deletion strains, locus YML032C, strain rad52, hits give low values 1 | S. cerevisiae deletion strains, locus YML120C, strain ndi1, hits give low values 0.975 | S. cerevisiae deletion strains, locus YML124C, strain tub3, hits give low values 1.02 | S. cerevisiae deletion strains, locus YMR058W, strain fet3, hits give low values 0.966 | S. cerevisiae deletion strains, locus YMR078C, strain ctf18, hits give low values 1.02 | S. cerevisiae deletion strains, locus YMR125W, strain sto1, hits give low values 0.941 | S. cerevisiae deletion strains, locus YMR129W, hits give low values 0.959 | S. cerevisiae deletion strains, locus YMR205C, strain PFK2, hits give low values 0.984 | S. cerevisiae deletion strains, locus YMR223W, strain ubp8, hits give low values 1.03 | S. cerevisiae deletion strains, locus YMR231W, strain pep5, hits give low values 0.984 | S. cerevisiae deletion strains, locus YMR263W, strain SAP30, hits give low values 1 | S. cerevisiae deletion strains, locus YMR307W, strain GAS1, hits give low values 0.979 | S. cerevisiae deletion strains, locus YNL067W, strain RPL9B, hits give low values 0.995 | S. cerevisiae deletion strains, locus YNL071W, strain lat1, hits give low values 0.974 | S. cerevisiae deletion strains, locus YNL183C, strain NPR1, hits give low values 0.973 | S. cerevisiae deletion strains, locus YNL209W, strain ssb2, hits give low values 0.971 | S. cerevisiae deletion strains, locus YNL233W, strain BNI4, hits give low values 1 | S. cerevisiae deletion strains, locus YNL248C, strain rpa49, hits give low values 0.961 | S. cerevisiae deletion strains, locus YNL250W, strain rad50, hits give low values 1.02 | S. cerevisiae deletion strains, locus YNL271C, strain bni1, hits give low values 1.01 | S. cerevisiae deletion strains, locus YNL298W, strain CLA4, hits give low values 1.02 | S. cerevisiae deletion strains, locus YNL307C, strain MCK1, hits give low values 1.03 | S. cerevisiae deletion strains, locus YNL322C, strain KRE1 (second series), hits give low values 0.963 | S. cerevisiae deletion strains, locus YNL322C, strain KRE1, hits give low values 1 | S. cerevisiae deletion strains, locus YNR049C, strain mso1, hits give low values 0.95 | S. cerevisiae deletion strains, locus YNR052C, strain pop2, hits give low values 1.01 | S. cerevisiae deletion strains, locus YOL012C, strain htz1 1.18 | S. cerevisiae deletion strains, locus YOL147C, strain pex11, hits give low values 1.02 | S. cerevisiae deletion strains, locus YOR001W, strain rrp6, hits give low values 0.972 | S. cerevisiae deletion strains, locus YOR061W, strain CKA2, hits give low values 1 | S. cerevisiae deletion strains, locus YOR069W, strain VPS5, hits give low values 0.997 | S. cerevisiae deletion strains, locus YOR070C, strain gyp1, hits give low values 0.988 | S. cerevisiae deletion strains, locus YOR080W, strain dia2, hits give low values 0.951 | S. cerevisiae deletion strains, locus YOR083W, strain WHI5, hits give low values 0.988 | S. cerevisiae deletion strains, locus YOR106W, strain vam3, hits give low values 0.978 | S. cerevisiae deletion strains, locus YOR136W, strain idh2, hits give low values 1.01 | S. cerevisiae deletion strains, locus YOR144C, strain elg1, hits give low values 1.01 | S. cerevisiae deletion strains, locus YOR184W, strain ser1, hits give low values 1.03 | S. cerevisiae deletion strains, locus YOR231W, strain MKK1, hits give low values 1.02 | S. cerevisiae deletion strains, locus YOR265W, strain rbl2, hits give low values 0.977 | S. cerevisiae deletion strains, locus YOR270C, strain vph1, hits give low values 0.935 | S. cerevisiae deletion strains, locus YOR290C, strain snf2, hits give low values 0.953 | S. cerevisiae deletion strains, locus YOR316C, strain cot1, hits give low values 1.02 | S. cerevisiae deletion strains, locus YPL051W, strain arl3, hits give low values 0.985 | S. cerevisiae deletion strains, locus YPL055C, strain LGE1, hits give low values 0.998 | S. cerevisiae deletion strains, locus YPL078C, strain atp4, hits give low values 0.984 | S. cerevisiae deletion strains, locus YPL106C, strain sse1, hits give low values 0.944 | S. cerevisiae deletion strains, locus YPL240C, strain hsp82, hits give low values 0.979 | S. cerevisiae deletion strains, locus YPL241C, strain CIN2, hits give low values 0.99 | S. cerevisiae deletion strains, locus YPL256C, strain CLN2, hits give low values 1.06 | S. cerevisiae deletion strains, locus YPR119W, strain clb2, hits give low values 1.01 | S. cerevisiae deletion strains, locus YPR141C, strain kar3, hits give low values 1.01 | S. cerevisiae deletion strains, locus YPR163C, strain tif3, hits give low values 1.02 | S. cerevisiae deletion strains, locus YPR167C, strain met16, hits give low values 1.02 | S. cerevisiae deletion strains, strain wtn01, hits give low values 1.04 | S. cerevisiae strains, strain wild type, hits give low values 0.983
